This note sets out measurements from ChEMBL document CHEMBL3988442, “University of Dundee, Small-Polar-MMV Screening Library” (2021).

Screen size: about 69,000 compounds; about 950 (1.4%) showed an effect of 50% or more. Many of the other results were omitted from the sample, so strong results are more common in it than they were.

This test has as its system Mycobacterium tuberculosis. The test is described as follows: Cornell M. t heat shock assay. Also: in the data most compounds retested in dose-response had high values. Type of test: functional, organism-based. Further details: dose or concentration left out as unconfirmed.
With `CC(C)COC(C)C(=O)NCCNC(=O)C(C)C` (stereo not drawn), the “Percent Effect” value is -3.282%.

On to `COc1cc(N2C[C@@H]3COC[C@]3(COCc3cccc(C)n3)C2)ncn1.O=C(O)C(F)(F)F.O=C(O)C(F)(F)F`, for which the “Percent Effect” value was 1.772%.

Turning to `CCn1cc(NC(=O)CN2CCC(Oc3ccc(F)cc3)CC2)c(C)n1.Cl`, the “Percent Effect” value was -4.397%.

On to `Cc1cccc(COc2ccc(C(C)N)cc2)c1.Cl` (stereo not drawn), for which the “Percent Effect” value amounted to 2.748%.

Regarding `CC(C)CC(=O)Nc1ccc2c(c1)ncn2CC(=O)NCCN(C)C`, the “Percent Effect” value stood at 65.51%.

Consider `CC(c1cccc(Cl)c1)N(C)CCS(=O)(=O)CCC(N)=O` (stereo not drawn), for which the “Percent Effect” value is given as 31.14%.

For the molecule `Cc1cc(F)ccc1-c1ccccc1CC1CNCCNC1=O.Cl` (stereo not drawn), the “Percent Effect” value is reported as 10.68%.

Regarding `FC(F)(F)c1ccc2nc([C@H]3CCN(C4CCCCC4)C3)[nH]c2c1`, the “Percent Effect” value was 60.59%.

As to `Cc1nc(Nc2nncs2)cc(C2CCCN2)n1.Cl` (stereo not drawn), the “Percent Effect” value came to 5.522%.

Take `O=C(Cn1cccnc1=O)NC(Cc1cccs1)c1ccccn1` (stereo not drawn): the “Percent Effect” value was found to be -7.839%.

With `Cl.FC(F)CNc1cnc(C2CCCN2)cn1` (stereo not drawn), the “Percent Effect” value is given as -21.09%.

For the molecule `Cc1cc(NCCc2nc(C)c[nH]2)nc(-c2ccccc2O)n1`, the “Percent Effect” value is 7.352%.

Regarding `O=C1N(Cc2ccc(F)c(F)c2)CCCC12CCN(C1CCSCC1)C2` (stereo not drawn), the “Percent Effect” value is recorded as 39.79%.

For `O=C(CN1CCCC(c2ccn[nH]2)C1)Nc1nc2c(s1)CCCC2` (stereo not drawn), the “Percent Effect” value is 102.5%.

Regarding `COc1ccc2c(c1)CN(C)C(=O)CCN2CC(O)C(C)(C)C` (stereo not drawn), the “Percent Effect” value is 46.8%.

On to `CCO[C@@H]1CC[C@H]2[C@H]1OCCN2CC1CCOCC1.O=C(O)C(F)(F)F`, for which the “Percent Effect” value was found to be -50.97%.

In the case of `CC(C)c1cc(N(C)Cc2cc(C3CC3)on2)n2nccc2n1`, the “Percent Effect” value is recorded as 41.46%.

`CCNC(=O)CCc1c(C)nc2cc(O)nn2c1C`: the “Percent Effect” value is 0.7588%.

Take `Cc1noc(C(C)NC(=O)[C@@H](C)NC(=O)OC(C)(C)C)n1` (stereo partly drawn): the “Percent Effect” value is reported as 4.198%.

For `Cc1ccc(C2(CN3CCN(Cc4cnc(C)n4C)CC3)CC2)cc1.Cl`, the “Percent Effect” value is -8.472%.

Turning to `Cc1nc(-c2cc(Cl)cc3c2OC(CN)C3)c[nH]1` (stereo not drawn), the “Percent Effect” value worked out at 52.4%.

On to `COCC1CC2(CCN(c3ccc(C)nn3)CC2)CN1C(C)C.O=C(O)C(F)(F)F` (stereo not drawn), for which the “Percent Effect” value is reported as -4.94%.

Regarding `COc1cccc(CN2CCc3nc4ccsc4c(=O)n3CC2)c1.Cl`, the “Percent Effect” value is on record as -5.651%.
